Compounds with a hit are over-represented: about 10% of the library has one in this group of screens.
GLA inh pH 4.5: inhibitors of human alpha-galactosidase A at pH 4.5; activity change, negative = inhibition, % at 105 µM; 230,000 tested, under 10 active; P06280; purified enzyme, 4-MU-alpha-Gal fluorescence, pH 4.5;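 also: 0% = full activity with enzyme and -100% = basal without enzyme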
Target sequence (P06280 whole entry, looked up): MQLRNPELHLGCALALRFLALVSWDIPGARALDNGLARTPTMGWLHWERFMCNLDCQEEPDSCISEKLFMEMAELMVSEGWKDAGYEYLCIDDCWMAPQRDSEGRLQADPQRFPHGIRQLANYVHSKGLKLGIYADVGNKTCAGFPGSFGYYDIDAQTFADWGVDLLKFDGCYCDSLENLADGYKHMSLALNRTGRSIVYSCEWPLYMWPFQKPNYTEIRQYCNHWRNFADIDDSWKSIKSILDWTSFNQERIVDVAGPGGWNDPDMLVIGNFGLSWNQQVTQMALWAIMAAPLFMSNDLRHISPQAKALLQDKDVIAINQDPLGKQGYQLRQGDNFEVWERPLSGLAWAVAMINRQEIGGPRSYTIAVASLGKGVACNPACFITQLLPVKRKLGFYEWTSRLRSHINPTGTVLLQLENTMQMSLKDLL
ALDH1A1 block: blocks purified human ALDH1A1 activity; P00352; Purified ALDH1A1, NADH fluorescence, propionaldehyde substrate; Potency, µM (titrated, usually from 75.3 µM), without a hit: at the top dose activity, negative = inhibition, hits mostly inhibitors; 220,000 tested, 7.3% active; AID 1030; active = well fitted inhibition curve with a large enough effect, not every such curve was filed as active; inconclusive = small, poorly fitted or top-dose-only effect, or another doubt; inactive = no such curve, though single readings can be large or run the other way;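 also: potency is read from the fitted curve at half-maximal effect; plate controls were no enzyme wells and a reference inhibitor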
12-hLO inh: blocks human 12-lipoxygenase activity; 150,000 tested, 0.12% active; purified 12-hLO, xylenol orange hydroperoxide absorbance; Potency, µM (top dose mostly 57.1 µM), without a hit: at the top dose activity change, negative = inhibition, hits mostly inhibitors; also: potency is read from the fitted curve at half-maximal effect; nearly all actives have a fitted effect of over 55% in size
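Purified human 12hLO (150 nM), preincubated 15 min with compound, then 40 uM arachidonic acid for 30 min, room temperature, Hepes pH 7.0 with 0.01% Triton X-100. Hydroperoxide detected by ferrous iron/xylenol orange; 573/405 nm absorbance ratio gives reaction progress.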
aGal spleen mod: inhibitors or activators of human alpha-galactosidase in spleen homogenate | P06280 | human spleen homogenate, 4MU-alpha-Gal fluorescence, 40 min | Potency, µM (titrated, usually from 80 µM), for the others: at the top dose activity change, negative = inhibition, actives largely listed as inhibitors | 240,000 tested, 0.008% active;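 also: potency is read from the fitted curve at half-maximal effect; 0% = enzyme with vehicle and -100% = no enzyme basal signal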
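Human spleen homogenate (1 ug) as enzyme source, 4-methylumbelliferyl-alpha-D-galactopyranoside 1 mM final, citrate/phosphate pH 5.0 with 0.01% Tween-20. Compounds 40 min at 37C, NaOH/glycine stop; fluorescence Ex 365/Em 440, Hill-fit AC50.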
HPGD inh: HPGD (human) dehydrogenase inhibition; Potency, µM, inactives show at the top dose activity change, negative = inhibition, hits mostly inhibitors; 150,000 tested, 4.3% active; P15428; purified HPGD, NADH fluorescence kinetic, PGE2 substrate; AID 894; active = well fitted inhibition curve with a large enough effect, not every such curve was filed as active; inconclusive = small, poorly fitted or top-dose-only effect, or another doubt; inactive = no such curve, though single readings can be large or run the other way; also: potency is read from the fitted curve at half-maximal effect
Target sequence (P15428 whole entry, looked up): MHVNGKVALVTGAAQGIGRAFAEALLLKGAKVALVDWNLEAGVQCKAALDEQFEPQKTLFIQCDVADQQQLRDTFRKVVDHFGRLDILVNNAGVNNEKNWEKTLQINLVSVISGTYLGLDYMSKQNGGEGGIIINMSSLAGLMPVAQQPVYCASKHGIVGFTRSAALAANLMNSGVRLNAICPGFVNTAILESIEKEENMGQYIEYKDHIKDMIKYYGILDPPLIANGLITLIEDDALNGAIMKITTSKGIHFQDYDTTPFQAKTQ
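20 nM HPGD preincubated 15 min at room temperature with compound in 50 mM Tris-HCl pH 8, 0.01% Tween 20. Started with 1 mM NAD+ and 30 uM prostaglandin E2; NADH fluorescence (360/450 nm) read 5 times over 30-s intervals, last minus first.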
PNC assembly inh: inhibitors of perinucleolar compartment assembly. PC3M PTB-GFP, PNC prevalence imaging, 16 h; hits give low values. AID 2417. 140,000 tested, 3.1% active. activity change (PNC), negative = inhibition, % at 10 µM;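 active = readout at or below -70, meaning at least 70% loss of cells showing the perinucleolar compartment, a nuclear body marking cancer cells; inconclusive = readout between -30 and a set limit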;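 also: plate controls were DMSO wells for no effect and camptothecin positive control wells for full effect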
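Compounds are pinned in duplicate onto adhered PC3M cells stably expressing GFP-tagged PTB and incubated 16 h at 37 C. Cells are then fixed, nuclei stained with Hoechst, and PNC-positive cells counted.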
* hit, by the source's call; ? = inconclusive; · = no result given; [ ] = dose if it differs, or a comment. Unless noted, calls follow the shape of the dose curve; as a rule, active = well fitted curve in the direction sought with a large enough effect; inconclusive = small, poorly fitted or top-dose-only effect, or another doubt; inactive = no such curve, though single readings can be large; an effect the other way counts as inactive or inconclusive. Unless noted, % is scaled to controls: 0 for no effect and ±100 for the full control effect.

SMILES	GLA inh pH 4.5	ALDH1A1 block	12-hLO inh	aGal spleen mod	HPGD inh	PNC assembly inh
CC1(C)CC(=O)C(C=NCCN2CCOCC2)=C(O)C1	8	?	2%	-1%	-12%	-96*
C[N+](C)(C)c1nc(N)nc2c1ncn2[C@H]1O[C@@H](CO)[C@@H](O)[C@H]1O	·	1%[13.5 µM]	5%[11.4 µM]	·	-12%	·
CCCCn1c(SCC(=O)N2CCN(c3ccccc3)CC2)nc2ccsc2c1=O	6	?	-12%	-2%	·	-112*
C=CCn1c(SCC(=O)c2ccccc2)nnc1-c1cc2ccccc2o1	3	?	-5%	-7%	14µM*	?
O=C(Nc1ccccn1)c1ccc2nc(-c3ccccc3)c(-c3ccccc3)nc2c1	-23	11µM*	·	-2%	·	·
O=C(NCc1cccnc1)[C@@H]1[C@@H](C(=O)O)[C@H]2CC[C@@H]1O2	·	0%[13.5 µM]	-3%[11.4 µM]	·	-3%	·
CN(C)/C=C/C1=C([N+](=O)[O-])C(c2cccc([N+](=O)[O-])c2)NC(=O)N1 (centres undefined)	2	·	·	3%	·	·
O=S(=O)(CCSc1nc2ccccc2s1)c1nc2ccccc2s1	5	0.1µM*	-5%	7%	-18%	-29
O=C(NNc1nc2c(F)cc(F)cc2s1)C1COc2ccccc2O1 (centres undefined)	-1	7%	·	-3%	·	·
Cc1nc(NCCc2ccc(S(N)(=O)=O)cc2)c2c(C)c(C)sc2n1	-7	-10%	4%	1%	-9%	?
CCN(CC)CCCC(C)n1c(-c2ccccc2)nc2c(N3CCOCC3)nc(C)nc21 (centres undefined)	-1	?	-1%	5%	-19%	·
O=C(O)[C@H]1CCCC[C@@H]1C(=O)Nc1nc2ccccc2[nH]1	·	-2%[13.5 µM]	-1%[11.4 µM]	·	-7%	·
COC(=O)Cn1c(=NC(=O)c2nc3ccccc3s2)sc2cc(S(C)(=O)=O)ccc21	2	?	0%	-2%	?	6
O=C(CNc1cccc(Cl)c1)NNC(=S)NCc1ccccc1	-1	0%	·	0%	·	·
Cc1nn(CCCC(=O)Nc2sc3c(c2C#N)CCC3)c(C)c1[N+](=O)[O-]	2	2.5µM*	-3%	-5%	22µM*	3
O=C(Cn1nnc(-c2cccs2)n1)NNC(=O)c1ccccc1Cl	1	·	·	0%	·	·
C/C(CC(=O)Nc1ccc2c(c1)OCO2)=N\NC(=O)C(c1ccccc1)c1ccccc1	-2	3.2µM*	5%	11%	-7%	24
O=C(NNS(=O)(=O)c1ccc(Cl)cc1)NC1CCCCC1	7	-3%	2%	-1%	-1%	-26
O=C(O)c1cccc2c1C(=O)c1ccccc1-2	4	22µM*	·	7%	·	·
CN1C(=O)C(O)(CC(=O)c2cccs2)c2ccccc21 (centres undefined)	9	-3%	·	2%	·	·
COc1ccc(C(=O)N/N=C/c2cccc3cccnc23)cc1	-15	?	2%	-16%	-15%	9
COc1ncc2ncc(=O)n(C[C@H]3CCCO3)c2n1	·	?	·	17%	·	·
Clc1cccc(Cl)c1CNc1ccc(N2CCCC2)cc1	1	16µM*	·	2%	·	·
CCOC(=O)c1sc(=S)n(-c2ccc(F)c(F)c2)c1N	4	13µM*	1%	-3%	?	-14
S=c1[nH]nc(CSCCOc2ccc(Cl)cc2Cl)o1	-5	0.1µM*	·	0%	·	·
SMILES	GLA inh pH 4.5	ALDH1A1 block	12-hLO inh	aGal spleen mod	HPGD inh	PNC assembly inh
COC(=O)[C@@H](Cc1c[nH]c2ccccc12)NC(=O)c1cc(=O)[nH]c2ccccc12	-2	·	·	-7%	·	·
Cc1ccccc1-c1nc2sc3c(c2c(=O)o1)CCC3	0	-16%	0%	2%	16µM*	12
CN1CCC2(CC1)N=C(c1ccc(F)cc1)C(=S)N2C(=O)c1ccc(C(C)(C)C)cc1	-17	18µM*	-4%	-7%	·	20
CCOC(=O)C1(CCCc2ccccc2)CCN(C(=O)c2cncs2)CC1	0	5.6µM*	·	0%	·	·
CCCN1C=CC(=C2C(=O)c3ccccc3C2=O)C=C1	-14	14µM*	-6%	-5%	-16%	-9
CN(C)S(=O)(=O)c1cccc(N2C(=O)CC3(CCCCC3)CC2=O)c1	6	5%	·	-3%	·	·
Cc1ccccc1NC(=O)Cc1nc(CCl)cs1	-3	11µM*	3%	6%	20µM*	?
O=C(CSc1nnc(-c2cccnc2)n1C1CCCCC1)NC1CCCCC1	-9	1%	-2%	-11%	-19%	17
Cc1cc(OCC(=O)OCC(=O)Nc2cc(C(F)(F)F)ccc2N2CCOCC2)ccc1Cl	-4	6%	-1%	-7%	-28%	75
C=CCn1c(O)c(N=NC(=O)C(O)c2ccccc2)c2ccccc21 (centres undefined)	-6	·	·	8%	·	·
CN1CCN(S(=O)(=O)c2ccc(NC(=S)NC(=O)C(C)(C)C)cc2)CC1	3	32µM*	·	-7%	·	·
O=c1c(-c2cccs2)nc2cnc(Oc3cccc(Cl)c3)nc2n1C1CC1	·	?	4%	?	?	·
COC1OC(CO)C(OC2OC(C(=O)O)C(OC3OC(COS(=O)(=O)O)C(OC4OC(C(=O)O)C(OC5OC(CO)C(OC6OC(C(=O)O)C(OC7OC(COS(=O)(=O)O)C(OC8OC(C(=O)O)=C[C@H](O)C8OS(=O)(=O)O)C(O)C7NC(C)=O)[C@@H](O)C6O)C(O)C5NC(C)=O)[C@@H](O)C4O)C(O)C3NC(C)=O)[C@@H](O)C2O)C(O)C1NC(C)=O (some centres undefined)	1	-3%	0%	-28%	-23%	·
Cc1ccc(C)c(C(=O)Cn2ncc(Cl)c(Cl)c2=O)c1	2	14µM*	-3%	2%	-12%	-6
Cc1cc2oc(=O)cc(CN3CCc4ccccc43)c2cc1Cl	-3	-5%	-28%	-28%	-20%	-14
O=C(NCC1CCCO1)c1ccc(Br)o1 (centres undefined)	3	2%	·	2%	·	·
O=C(N/N=C/c1sc(N2CCOCC2)nc1-c1ccccc1)c1ccccc1O	-5	?	2%	-6%	-22%	21
O=C(c1oc2ccccc2c1CSCc1ccccc1)N1CCN(c2ncccn2)CC1	4	13µM*	-12%	-14%	-10%	-11
CCc1cc(C(=O)N=Nc2c(O)[nH]c3c(Br)cc(Br)cc23)c2ccccc2n1	-13	-5%	-1%	0%	-6%	-27
O=C(NNC(=S)Nc1ccc(Br)cc1Cl)c1ccncc1	-10	18µM*	-4%	3%	-20%	?
CCn1nnnc1SCC(=O)N1c2ccccc2CCc2ccccc21	-14	2µM*	0%	0%	-7%	?

Bioassay records from PubChem BioAssay.
